Assay results from PubChem BioAssay AID1011 (National Center for Advancing Translational Sciences (NCATS), 2008).
Activity calls are given as the source filed them. Calls follow the shape of the full dose curve.

Assay: Confirmation Concentration-Response Assay for Inhibitors of the Schistosoma mansoni Redox Cascade
Settings: S. mansoni TGR/Prx2 coupled, NADPH fluorescence kinetics
Excerpt: NIH Molecular Libraries Screening Centers Network [MLSCN] NIH Chemical Genomics Center [NCGC] MLSCN Grant: MH076449-01 Assay Provider: Prof David Williams, Illinois State University This is a confirmation assay for PubChem BioAssay AID 448. Schistosoma mansoni, a causative agent of schistosomiasis, resides in the bloodstream of their host up to 30 years without being eliminated by the host immune attack. One proposed survival mechanism is the production of an antioxidant "firewall" that neutralizes the oxidative assault of the host's immune attack. Schistosoma mansoni peroxiredoxins (Prx) are important parasite antioxidant proteins that play a crucial role in redox balance mechanisms. […] First, the proteins are essential for the parasite survival. […] Third, the protein(s) is amenable for study at the molecular level and can be produced in bacteria in large quantities, in soluble and active form. Inhibition of Prx activity was screened in a coupled-enzyme format with reducing equivalents being transferred from NADPH to […] via thioredoxin/glutathione reductase (TGR)-catalyzed reaction, then from thioredoxin to hydrogen peroxide via Prx-catalyzed electron transfer. A decrease in the fluorescence intensity of NADPH was used to measure the enzyme activity. Purified S. mansoni TGR and Prx were provided by Professor David L. Williams, Illinois State University.
Buffer: 100 mM phosphate buffer, pH 7.4, 10 mM EDTA, 0.01% Tween-20. […] 100 uM NADPH/25 nM TGR/700 uM GSH/50 nM Prx2 mixture in columns 1, 2, 5-48. Titration of control potassium antimonyl tartrate (PAT, from 1 mM, then 1:5) pin-transferred to lower half of column 2. Column 1 and upper half of column 2 are neutral (100% activity). Assay Steps: Three uL of reagents were dispensed to 1536-well Greiner black plates. Compounds and controls (20 nL) were transferred via Kalypsys PinTool. The plates were incubated for 15 min at room temperature, and then a 1 uL aliquot of 400 uM NADPH/700 uM GSH was added, immediately followed by a 1uL aliquot of 2.5 mM H2O2 (to start the reaction). The plate was transferred to ViewLux (Perkin-Elmer) High-throughput CCD imager where kinetic measurements (every 30 sec, for a total of 8 min) of NADPH fluorescence were taken using 365 nm excitation/450 nm emission filter set. During dispense, enzyme-containing reagent bottles were kept submerged into 4 deg C water bath to minimize degradation.

**Q.** Which Potency does the source give for `COc1ccc(S(=O)(=O)N(CCCN2CCCC2=O)Cc2cc3c(C)ccc(C)c3[nH]c2=O)cc1` here?
**A.** 50.1 µM (active)

**Q.** With `CCOC(=O)C(C(=O)OCC)c1cc(Br)c2noc3c2c1C(=O)c1ccccc1-3` as the compound, how does the outcome read?
**A.** inactive

**Q.** For `COc1ccc(C(=O)c2no[n+]([O-])c2C(=O)c2ccc(OC)cc2)cc1`, which Potency is on record?
**A.** 4.67 µM (active)

**Q.** For `CCOc1ccc(OP2(=O)NC(=O)C=C(C)N2)cc1` (stereo not drawn), which Potency is on record?
**A.** 0.18 µM (active)

**Q.** For `CC1=CC(=O)NP(=O)(Oc2ccc3ccccc3c2)N1` (stereo not drawn), which Potency is on record?
**A.** 0.12 µM (active)

**Q.** For `Cc1conc1C(=O)c1no[n+]([O-])c1C(=O)c1nocc1C`, which outcome is on record?
**A.** inactive

**Q.** With `O=C(c1ccco1)c1no[n+]([O-])c1C(=O)c1ccco1` as the compound, how does the Potency read?
**A.** 1.52 µM (active)

**Q.** With `CC1=CC(=O)NP(=O)(Oc2ccc(Cl)cc2)N1` (stereo not drawn) as the compound, how does the Potency read?
**A.** 0.42 µM (active)

**Q.** With `COc1ccc2cc(CN(C[C@H]3COCCO3)S(=O)(=O)c3ccccc3)c(=O)[nH]c2c1` as the compound, how does the outcome read?
**A.** inactive

**Q.** For `Cc1cc(C)c2cc(CN(CC3COCCO3)S(=O)(=O)c3ccc(Cl)cc3)c(=O)[nH]c2c1` (stereo not drawn), which outcome is on record?
**A.** inactive

**Q.** For `O=C1c2cccc3cccc(c23)N1Cc1ccccc1`, which outcome is on record?
**A.** inactive

**Q.** With `CCCCOc1cc(Br)c2noc3c2c1C(=O)c1ccccc1-3` as the compound, how does the Potency read?
**A.** 0.8 µM (active)

**Q.** For `CCOCN1C(=O)c2cccc3cccc1c23`, which outcome is on record?
**A.** inactive

**Q.** For `CC1=CC(=O)NP(=O)(Oc2ccccc2)N1` (stereo not drawn), which Potency is on record?
**A.** 2.03 µM (active)

**Q.** With `Cc1ccc(S(=O)(=O)N(CCCN2CCCC2=O)Cc2cc3c(C)ccc(C)c3[nH]c2=O)cc1` as the compound, how does the outcome read?
**A.** inactive

**Q.** Which Potency does the source give for `COc1ccc(S(=O)(=O)N(Cc2cc3ccc(OC)cc3[nH]c2=O)C[C@H]2COCCO2)cc1` here?
**A.** 66.3 µM (active)

**Q.** With `Cc1cc2cc(CN(CCCN3CCCC3=O)S(=O)(=O)c3ccc(F)cc3)c(=O)[nH]c2cc1C` as the compound, how does the outcome read?
**A.** inactive

**Q.** With `O=C(c1cccs1)c1no[n+]([O-])c1C(=O)c1cccs1` as the compound, how does the Potency read?
**A.** 1.48 µM (active)

**Q.** For `COc1ccc2cc(CN(C[C@H]3COCCO3)S(=O)(=O)c3ccc(Cl)cc3)c(=O)[nH]c2c1`, which outcome is on record?
**A.** inactive

**Q.** With `CCN1C(=O)c2cccc3cccc1c23` as the compound, how does the outcome read?
**A.** inactive

**Q.** For `COC(=O)C(C(=O)OC)c1cc(Br)c2noc3c2c1C(=O)c1ccccc1-3`, which Potency is on record?
**A.** 0.12 µM (active)

**Q.** With `O=P(Nc1ccccc1F)(c1ccccc1)c1nc2ccccc2s1` (stereo not drawn) as the compound, how does the Potency read?
**A.** 23.9 µM (active)

**Q.** Which outcome does the source give for `CN1C(=O)c2cccc3cccc1c23` here?
**A.** inactive
